Data taken from the supplement of paper PMC10849652.
About 7,900 targets were measured; listed, in parts, are those with a hit and a random draw of the rest. About 0.6% of all pairs of compound and target were hits. Values without a mark were called inactive.

Columns and labels:
Assay in all cases: log2 fold change, soluble protein after heating vs DMSO (PISA); higher = thermal stabilisation; K562 cells, 10 uM, 30 min; active = over 0.2 and 3.5 SD of the protein, either way, in both replicates (recomputed)
IRAK-1-4 Inhibitor I = compound: C1COCCN1CCN2C3=CC=CC=C3N=C2NC(=O)C4=CC(=CC=C4)[N+](=O)[O-] [IRAK-1-4 Inhibitor I]
How it was run: (§1)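 Soluble protein was quantified by TMTpro 16plex LC-MS/MS after channel sums were equalised. It was obtained as the supernatant after 21,000xg for 90 min from pooled aliquots of K562 cells (2×10^6 cells/mL, 10 μM compound, 30 min) heated for 3 min across 48°C-58°C and extracted in PBS with 0.5% NP-40 at 4°C. Thermal stability values are relative to control samples and come from duplicates. They are given as log2 fold changes.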

ibrutinib = compound: C=CC(=O)N1CCC[C@@H](n2nc(-c3ccc(Oc4ccccc4)cc3)c3c(N)ncnc32)C1 [ibrutinib]
How it was run: as §1

[1] = compound: CC(=O)c1cnc2ccc(-c3cc(Cl)c(O)c(Cl)c3)nc2c1N[C@H]1CC[C@H](CN(C)C)CC1
How it was run: as §1

ralimetinib = compound: CC(C)(C)Cn1c(N)nc2ccc(-c3[nH]c(C(C)(C)C)nc3-c3ccc(F)cc3)nc21 [ralimetinib]
How it was run: as §1

[2] = compound: CC(C)(O)CC(=O)NCCn1ccc2ncnc(Nc3ccc(Oc4cccc(C(F)(F)F)c4)c(Cl)c3)c21
How it was run: as §1

[3] = compound: CC(C)C1=C2N=C(C=C(N2N=C1)NCC3=CC=CC=C3)NCCCCCCN
How it was run: as §1

[4] = compound: CC(C)C[C@@H](C=O)NC(=O)[C@H](CC(C)C)NC(=O)[C@H](CC(C)C)NC(=O)OCc1ccccc1
How it was run: as §1

pinometostat = compound: CC(C)N(C[C@H]1O[C@@H](n2cnc3c(N)ncnc32)[C@H](O)[C@@H]1O)[C@H]1C[C@@H](CCc2nc3cc(C(C)(C)C)ccc3[nH]2)C1 [pinometostat]
How it was run: as §1

[5] = compound: CC1=C(C(CC(=O)N1)C2=CC=C(C=C2)C(F)(F)F)C(=O)NC3=C(C=C4C(=C3)C=NN4)F
How it was run: as §1

[6] = compound: CC1=C(C2=C(C=C1)C(=O)C3=CC=CC=C3N2CCCN)C
How it was run: as §1

[7] = compound: CC1=C(C=C(C=C1)NC(=O)C2=CC(=CC=C2)C(C)(C)C#N)NC3=CC4=C(C=C3)N=CN(C4=O)C
How it was run: as §1

[8] = compound: CC1=C(C=C(C=C1)NC(=O)C2=CC(=CC=C2)N(C)C)NC(=O)C3=CC=C(C=C3)O
How it was run: as §1

[9] = compound: CC1=CC=C(C=C1)SC2=C3C=C(SC3=CN=C2)C(=O)N
How it was run: as §1

[10] = compound: CC1=NC(=CC=C1)C2=C(N=C(N2)C(C)(C)C)C3=CC4=NC=CN=C4C=C3
How it was run: as §1

Nexturastat A = compound: CCCCN(Cc1ccc(C(=O)NO)cc1)C(=O)Nc1ccccc1 [Nexturastat A]
How it was run: as §1

vemurafenib = compound: CCCS(=O)(=O)Nc1ccc(F)c(C(=O)c2c[nH]c3ncc(-c4ccc(Cl)cc4)cc23)c1F [vemurafenib]
How it was run: as §1

[11] = compound: CCCS(=O)(=O)Nc1ccc(F)c(C(=O)c2c[nH]c3ncc(Cl)cc23)c1F
How it was run: as §1

[12] = compound: CCCc1cc(C)[nH]c(=O)c1CNC(=O)c1cc(-c2ccnc(N3CCN(C)CC3)c2)cc2c1cnn2C(C)C
How it was run: as §1

givinostat = compound: CCN(CC)Cc1ccc2cc(COC(=O)Nc3ccc(C(=O)NO)cc3)ccc2c1 [givinostat]
How it was run: as §1

barasertib = compound: CCN(CCCOc1ccc2c(Nc3cc(CC(=O)Nc4cccc(F)c4)[nH]n3)ncnc2c1)CCOP(=O)(O)O [barasertib]
How it was run: as §1

Sequence of UniProt Q9NUQ2 (Q9NUQ2 whole entry, looked up): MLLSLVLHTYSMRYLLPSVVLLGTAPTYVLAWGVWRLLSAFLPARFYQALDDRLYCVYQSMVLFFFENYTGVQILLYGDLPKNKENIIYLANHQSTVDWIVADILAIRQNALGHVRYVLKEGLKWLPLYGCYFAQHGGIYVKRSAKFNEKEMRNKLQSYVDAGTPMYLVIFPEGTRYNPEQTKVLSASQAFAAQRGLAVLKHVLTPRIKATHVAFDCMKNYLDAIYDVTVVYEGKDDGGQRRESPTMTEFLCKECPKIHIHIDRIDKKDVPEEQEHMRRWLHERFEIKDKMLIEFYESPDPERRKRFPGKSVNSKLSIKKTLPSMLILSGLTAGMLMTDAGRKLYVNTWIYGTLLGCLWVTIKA
Sequence of UniProt Q16186 (Q16186 whole entry, looked up): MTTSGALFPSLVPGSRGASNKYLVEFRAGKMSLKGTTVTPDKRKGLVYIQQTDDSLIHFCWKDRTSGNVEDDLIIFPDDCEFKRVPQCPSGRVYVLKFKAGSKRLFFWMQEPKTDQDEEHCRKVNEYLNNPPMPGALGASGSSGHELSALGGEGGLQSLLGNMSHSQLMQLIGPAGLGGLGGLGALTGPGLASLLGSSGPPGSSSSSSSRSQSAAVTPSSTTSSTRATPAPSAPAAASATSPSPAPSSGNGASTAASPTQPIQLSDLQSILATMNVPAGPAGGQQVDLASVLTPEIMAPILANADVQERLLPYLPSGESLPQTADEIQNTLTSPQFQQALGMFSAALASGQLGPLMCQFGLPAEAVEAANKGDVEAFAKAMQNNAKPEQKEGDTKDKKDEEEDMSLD
Sequence of UniProt Q5T9A4 (Q5T9A4 whole entry, looked up): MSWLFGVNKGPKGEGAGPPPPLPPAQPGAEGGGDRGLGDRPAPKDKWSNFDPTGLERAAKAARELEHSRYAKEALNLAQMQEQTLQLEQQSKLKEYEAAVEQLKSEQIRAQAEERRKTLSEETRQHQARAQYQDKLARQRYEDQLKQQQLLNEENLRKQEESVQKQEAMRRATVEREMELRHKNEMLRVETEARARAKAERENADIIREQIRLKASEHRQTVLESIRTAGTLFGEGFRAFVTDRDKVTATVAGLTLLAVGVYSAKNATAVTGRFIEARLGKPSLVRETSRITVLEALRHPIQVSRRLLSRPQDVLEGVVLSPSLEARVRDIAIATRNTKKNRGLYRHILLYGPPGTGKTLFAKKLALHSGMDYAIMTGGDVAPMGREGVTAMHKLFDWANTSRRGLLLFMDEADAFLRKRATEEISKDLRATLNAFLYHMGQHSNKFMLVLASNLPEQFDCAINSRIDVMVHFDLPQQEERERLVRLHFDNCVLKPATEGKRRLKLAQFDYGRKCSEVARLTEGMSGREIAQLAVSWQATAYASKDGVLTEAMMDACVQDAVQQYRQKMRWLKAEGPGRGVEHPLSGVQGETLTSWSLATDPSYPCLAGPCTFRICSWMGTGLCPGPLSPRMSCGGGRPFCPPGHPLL
Sequence of UniProt P53680 (P53680 whole entry, looked up): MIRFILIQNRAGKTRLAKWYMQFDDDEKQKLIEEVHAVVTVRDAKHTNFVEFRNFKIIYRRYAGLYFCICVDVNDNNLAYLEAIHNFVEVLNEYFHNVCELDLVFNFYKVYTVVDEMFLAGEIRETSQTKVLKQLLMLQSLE
Sequence of UniProt O94973 (O94973 whole entry, looked up): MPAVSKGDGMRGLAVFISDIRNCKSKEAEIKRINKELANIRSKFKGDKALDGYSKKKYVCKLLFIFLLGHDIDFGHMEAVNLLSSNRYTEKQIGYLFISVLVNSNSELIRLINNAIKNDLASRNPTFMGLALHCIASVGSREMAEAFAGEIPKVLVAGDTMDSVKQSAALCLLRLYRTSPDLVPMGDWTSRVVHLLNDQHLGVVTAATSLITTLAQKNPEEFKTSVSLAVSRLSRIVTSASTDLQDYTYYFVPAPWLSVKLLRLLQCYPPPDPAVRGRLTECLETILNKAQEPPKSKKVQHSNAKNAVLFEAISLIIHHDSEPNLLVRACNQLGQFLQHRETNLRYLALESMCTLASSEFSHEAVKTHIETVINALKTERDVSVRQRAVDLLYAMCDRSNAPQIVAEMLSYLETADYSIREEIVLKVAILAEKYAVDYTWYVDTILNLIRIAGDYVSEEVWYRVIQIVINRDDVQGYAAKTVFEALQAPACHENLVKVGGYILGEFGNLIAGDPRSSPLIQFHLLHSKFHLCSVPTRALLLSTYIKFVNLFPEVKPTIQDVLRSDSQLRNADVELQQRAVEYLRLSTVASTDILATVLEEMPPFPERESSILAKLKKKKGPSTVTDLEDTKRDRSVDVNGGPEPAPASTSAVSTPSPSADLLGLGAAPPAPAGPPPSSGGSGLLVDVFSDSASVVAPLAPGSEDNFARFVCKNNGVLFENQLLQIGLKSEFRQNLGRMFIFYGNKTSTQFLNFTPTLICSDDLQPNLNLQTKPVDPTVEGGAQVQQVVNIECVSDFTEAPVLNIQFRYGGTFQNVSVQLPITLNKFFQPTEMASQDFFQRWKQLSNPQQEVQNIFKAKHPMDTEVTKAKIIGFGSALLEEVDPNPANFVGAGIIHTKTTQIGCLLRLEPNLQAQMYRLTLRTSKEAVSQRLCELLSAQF
Sequence of UniProt O14981 (O14981 whole entry, looked up): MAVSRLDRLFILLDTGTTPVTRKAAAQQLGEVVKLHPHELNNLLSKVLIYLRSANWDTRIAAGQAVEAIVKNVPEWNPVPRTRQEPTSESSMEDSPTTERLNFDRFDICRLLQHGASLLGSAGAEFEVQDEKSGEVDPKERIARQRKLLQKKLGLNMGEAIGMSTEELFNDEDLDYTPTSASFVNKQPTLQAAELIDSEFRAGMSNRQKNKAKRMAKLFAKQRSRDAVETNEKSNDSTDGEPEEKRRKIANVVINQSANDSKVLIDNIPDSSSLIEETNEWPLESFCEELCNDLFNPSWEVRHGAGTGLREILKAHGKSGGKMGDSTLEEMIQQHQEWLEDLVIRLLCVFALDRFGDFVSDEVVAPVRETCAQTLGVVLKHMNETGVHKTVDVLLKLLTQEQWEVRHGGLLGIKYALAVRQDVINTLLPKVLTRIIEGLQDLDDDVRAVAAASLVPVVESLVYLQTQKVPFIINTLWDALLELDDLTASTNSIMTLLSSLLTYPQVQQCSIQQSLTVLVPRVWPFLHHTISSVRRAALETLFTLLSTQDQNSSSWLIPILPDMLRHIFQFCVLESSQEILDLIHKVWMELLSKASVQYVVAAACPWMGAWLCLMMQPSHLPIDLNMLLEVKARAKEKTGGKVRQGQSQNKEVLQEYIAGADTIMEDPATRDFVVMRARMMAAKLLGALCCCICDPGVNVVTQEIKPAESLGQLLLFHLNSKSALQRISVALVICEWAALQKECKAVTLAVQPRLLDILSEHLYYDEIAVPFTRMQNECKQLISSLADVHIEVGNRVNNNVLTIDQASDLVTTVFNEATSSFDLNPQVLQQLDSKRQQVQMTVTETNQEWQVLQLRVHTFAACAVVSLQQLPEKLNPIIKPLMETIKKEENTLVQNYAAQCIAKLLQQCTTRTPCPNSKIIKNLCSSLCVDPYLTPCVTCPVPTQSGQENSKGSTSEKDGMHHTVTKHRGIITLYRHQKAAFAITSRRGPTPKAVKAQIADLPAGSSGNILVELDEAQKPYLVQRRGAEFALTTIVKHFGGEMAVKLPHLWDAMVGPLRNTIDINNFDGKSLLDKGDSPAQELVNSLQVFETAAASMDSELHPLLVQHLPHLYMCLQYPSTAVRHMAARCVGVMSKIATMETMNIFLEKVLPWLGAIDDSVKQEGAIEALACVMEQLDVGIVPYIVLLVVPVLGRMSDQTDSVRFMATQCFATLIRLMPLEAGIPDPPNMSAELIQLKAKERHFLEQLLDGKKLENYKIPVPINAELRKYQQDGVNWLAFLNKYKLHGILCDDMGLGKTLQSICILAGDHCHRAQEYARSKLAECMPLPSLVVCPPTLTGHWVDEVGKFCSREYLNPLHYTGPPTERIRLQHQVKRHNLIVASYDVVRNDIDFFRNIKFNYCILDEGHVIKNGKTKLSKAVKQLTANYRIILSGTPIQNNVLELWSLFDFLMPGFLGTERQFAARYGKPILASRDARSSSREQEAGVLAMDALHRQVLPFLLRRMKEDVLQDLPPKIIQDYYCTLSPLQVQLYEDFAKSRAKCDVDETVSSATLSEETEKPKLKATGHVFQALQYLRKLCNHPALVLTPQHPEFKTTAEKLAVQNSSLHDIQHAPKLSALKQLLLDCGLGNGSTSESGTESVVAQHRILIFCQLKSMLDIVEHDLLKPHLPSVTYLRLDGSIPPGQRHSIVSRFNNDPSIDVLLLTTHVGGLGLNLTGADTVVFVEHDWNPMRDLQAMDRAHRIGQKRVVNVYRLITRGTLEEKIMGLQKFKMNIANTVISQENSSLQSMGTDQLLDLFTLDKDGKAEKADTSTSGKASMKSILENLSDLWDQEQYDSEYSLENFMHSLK
Sequence of UniProt Q9HC16 (Q9HC16 whole entry, looked up): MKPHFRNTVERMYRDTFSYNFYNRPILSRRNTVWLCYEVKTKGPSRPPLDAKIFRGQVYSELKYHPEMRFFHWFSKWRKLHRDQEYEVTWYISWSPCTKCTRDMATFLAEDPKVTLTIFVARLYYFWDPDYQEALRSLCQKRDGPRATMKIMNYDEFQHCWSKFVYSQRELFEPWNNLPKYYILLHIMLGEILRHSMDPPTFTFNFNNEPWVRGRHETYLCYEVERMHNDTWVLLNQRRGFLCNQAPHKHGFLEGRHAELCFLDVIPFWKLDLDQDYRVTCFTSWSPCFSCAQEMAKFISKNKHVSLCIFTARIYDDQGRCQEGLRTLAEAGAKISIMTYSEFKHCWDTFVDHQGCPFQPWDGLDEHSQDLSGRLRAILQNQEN

Row | Target | log2 fold change (IRAK-1-4 Inhibitor I) | log2 fold change (ibrutinib) | log2 fold change [1] | log2 fold change (ralimetinib) | log2 fold change [2] | log2 fold change [3] | log2 fold change [4] | log2 fold change (pinometostat) | log2 fold change [5] | log2 fold change [6] | log2 fold change [7] | log2 fold change [8] | log2 fold change [9] | log2 fold change [10] | log2 fold change (Nexturastat A) | log2 fold change (vemurafenib) | log2 fold change [11] | log2 fold change [12] | log2 fold change (givinostat) | log2 fold change (barasertib)
1 | APOBEC3G (UniProt Q9HC16) | -0.064 | 0.103 | -0.111 | 0.128 | 0.075 | 0.046 | 0.077 | 0.11 | -0.09 | -0.492 (active) | -0.019 | 0.069 | -0.064 | -0.014 | 0.172 | 0.069 | -0.083 | 0.051 | 0.129 | 0.019
2 | ATAD3B (UniProt Q5T9A4) | -0.05 | 0.045 | -0.01 | 0.122 | -0.011 | -0.472 (active) | 0.066 | 0.276 | 0.077 | 0.024 | -0.07 | -0.022 | 0.003 | -0.009 | 0.236 | -0.024 | 0.042 | 0.058 | 0.05 | -0.019
3 | ADRM1 (UniProt Q16186) | -0.096 | -0.111 | 0.033 | 0.065 | -0.077 | -0.005 | -0.064 | 0.015 | -0.022 | 0.04 | 0.067 | 0.009 | -0.013 | 0.024 | 0.104 | -0.022 | -0.028 | 0.01 | 0.034 | -0.021
4 | AP2A2 isoform 2 (UniProt O94973) | -0.003 | -0.015 | 0.008 | 0.006 | 0.033 | 0.019 | 0.032 | 0.025 | -0.02 | 0.107 | 0.084 | 0 | 0.01 | 0.049 | 0.004 | -0.008 | 0.002 | 0.038 | 0.003 | 0.002
5 | BTAF1 (UniProt O14981) | 0.021 | 0.029 | 0.022 | -0.043 | -0.168 | -0.131 | 0.01 | -0.011 | 0.003 | -0.087 | -0.033 | 0.07 | -0.035 | 0.011 | -0.064 | -0.003 | 0.041 | -0.018 | 0.009 | 0.038
6 | AP2S1 (UniProt P53680) | -0.054 | -0.01 | -0.117 | -0.017 | -0.003 | 0.028 | -0.07 | 0.038 | -0.009 | 0.091 | 0.009 | -0.028 | -0.036 | 0.037 | -0.038 | 0.002 | 0.03 | 0.007 | -0.015 | -0.034
7 | AGPAT5 (UniProt Q9NUQ2) | 0.047 | 0.003 | 0.062 | -0.037 | 0.03 | -0.163 | 0.002 | 0.007 | -0.001 | 0.021 | -0.02 | -0.009 | 0.012 | -0.068 | -0.061 | 0.008 | 0.095 | -0.088 | -0.05 | 0.015
